Bioassay records deposited in PubChem by National Center for Advancing Translational Sciences (NCATS).
In the library only some 15% were active in any assay of this set; here they are far more common.
RORgamma inh = qHTS for inhibitors of ROR gamma transcriptional activity; Nuclear receptor ROR-gamma (Mus musculus), P51450; Drosophila S2 Gal4-RORgamma UAS-luciferase reporter, 20 h; Potency, µM (doses to about 53.6 µM), usual class: inhibitors; actives 5.4% (n = 310,000); AID 2551, 2010; also: nearly all actives have a fitted effect of over 60% in size
Target sequence (P51450 whole entry, looked up, the tested form may be a part): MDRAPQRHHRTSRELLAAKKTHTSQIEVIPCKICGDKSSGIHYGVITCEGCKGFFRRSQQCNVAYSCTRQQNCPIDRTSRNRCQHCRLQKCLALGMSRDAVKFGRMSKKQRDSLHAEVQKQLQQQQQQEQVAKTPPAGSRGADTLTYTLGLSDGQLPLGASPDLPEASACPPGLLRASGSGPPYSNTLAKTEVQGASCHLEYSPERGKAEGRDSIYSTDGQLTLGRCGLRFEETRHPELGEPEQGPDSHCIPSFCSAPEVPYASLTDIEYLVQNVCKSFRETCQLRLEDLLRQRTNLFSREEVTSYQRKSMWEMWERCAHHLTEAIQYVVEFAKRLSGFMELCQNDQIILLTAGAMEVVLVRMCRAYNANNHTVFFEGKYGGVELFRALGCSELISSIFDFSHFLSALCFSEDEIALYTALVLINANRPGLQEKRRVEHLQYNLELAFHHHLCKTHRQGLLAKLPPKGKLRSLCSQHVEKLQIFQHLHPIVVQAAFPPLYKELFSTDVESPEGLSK
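ROR gamma transcriptional activity was tracked as Gal4-UAS luciferase output in stably transfected Drosophila Schneider cells, with compound added 1 hr before 700 uM copper sulfate induction and a 20 hr ambient-temperature incubation.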
TDP1 cell noCPT = qHTS for Inhibitors of human tyrosyl-DNA phosphodiesterase 1 (TDP1): qHTS in cells in absence of CPT | Potency, µM (series often up to 46.2 µM), hits mostly inhibitors | DT40 Tdp1-/- hTDP1 cells, no CPT, ATP luminescence, 48 h | actives 15% (n = 420,000); also: nearly all actives have a fitted effect of over 55% in size
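Readout: luminescence from CellTiter-Glo after 30 min in the dark at RT. Cells: DT40 Tdp1-/- with stable hTDP1, 400/well. Exposure: compounds alone, ≥48 hr, 37 °C.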
DT40 TDP1 CPT = qHTS for Inhibitors of human tyrosyl-DNA phosphodiesterase 1 (TDP1): qHTS in cells in presence of CPT; chicken DT40 Tdp1-/-;hTDP1 cells + 20 nM CPT, ATP luminescence, 48 h; Potency, µM (series often up to 46.2 µM), actives largely listed as inhibitors; actives 12% (n = 420,000); also: nearly all actives have a fitted effect of over 55% in size
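Chicken DT40 Tdp1-/- cells stably complemented with human TDP1 were seeded at 400 cells/well in medium containing 20 nM camptothecin, exposed to pin-transferred compounds, and grown at 37 °C for at least 48 hr. Viability was read as ATP luminescence.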
ELG1 repair inh = qHTS screen for small molecules that inhibit ELG1-dependent DNA repair in human embryonic kidney (HEK293T) cells expressing luciferase-tagged ELG1 | HEK293T ELG1-luciferase reporter, luminescence, 16 h; DNA damage induced by 5-fluorouridine | Potency, µM (highest dose often 46.1 µM), hits mostly inhibitors | actives 2.3% (n = 330,000) | AID 504467, 2011; also: nearly all actives have a fitted effect of over 55% in size
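In this reporter screen, reduction of luminescence relative to DMSO vehicle indicated activity. Compounds and 5-fluorouridine were added together to 2,000 cells per well, incubated for 16 hr at 37 °C, then developed with ONE-Glo.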
VP16 counter = VP16 counterscreen qHTS for inhibitors of ROR gamma transcriptional activity; actives 3.5% (n = 310,000); Drosophila S2 Gal4-VP16 UAS-luciferase, luminescence, 20 h; Potency, µM (highest dose often 53.6 µM), hits mostly inhibitors;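 also: Gal4-VP16 expression switched on by copper sulfate through the metallothionein promoter; nearly all actives have a fitted effect of over 50% in size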
ALOX12 inh = Primary qHTS assay for inhibitors of human arachidonate 12S-lipoxygenase (ALOX12): Round 2; Polyunsaturated fatty acid lipoxygenase ALOX12 (Homo sapiens), P18054; purified 12hLO, xylenol orange hydroperoxide absorbance; Potency, µM (series often up to 108 µM), most hits filed as inhibitors; actives 1.1% (n = 580,000)
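Purified human 12hLO (150 nM final) in 25 mM Hepes, 0.01% Triton X-100, pH 7.0 was preincubated 15 min at room temperature with compound. Then 40 uM arachidonic acid was added, 30 min. Hydroperoxide was read by Fe-XO absorbance ratio 573/405 nm.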
A number is an active result; – = inactive; ? = inconclusive; · = no result given; [ ] = remark or other dose. Calls follow the shape of the dose curve; as a rule, active = well fitted curve in the direction sought with a large enough effect; inconclusive = small, poorly fitted or top-dose-only effect, or another doubt; inactive = no such curve, though single readings can be large; an effect the other way counts as inactive or inconclusive.

SMILES	RORgamma inh	TDP1 cell noCPT	DT40 TDP1 CPT	ELG1 repair inh	VP16 counter	ALOX12 inh
CC(=O)Nc1nc(-c2ccccc2)nc(-c2ccccc2OC(C)=O)n1	–	18.4µM	?	20.6µM	–	–
Cc1cccc(C(=O)NC2CCN(c3cc(-c4ccc(Cl)cc4)[nH]n3)C2)c1 (stereo not given)	·	·	·	·	·	–
Cc1ccc(C)c(N2CCN(C(=O)c3ccc4nc(N5CCOCC5)sc4c3)CC2)c1	–	13µM	?	?	–	–
COc1cc(CC(=O)OCC(=O)Nc2sccc2C(N)=O)cc(OC)c1OC	–	16µM	29µM	7.3µM	?	–
CCCN(CC1CCOC1)S(=O)(=O)c1ccc2c(c1)OCCO2 (stereo not given)	·	·	·	·	·	–
N#Cc1nc(N(c2ccccc2)c2ccccc2)nc(-n2cccc2)n1	·	3.5µM	7.1µM	·	·	·
COCOCCn1cc(CN2CCS(=O)(=O)N(Cc3ccc(-c4ccc(OC)nc4)cc3)C(C)C2=O)nn1 (stereo not given)	·	–	–	·	·	?
CCCCC(=O)Nc1nc(C)c(-c2csc(Nc3cc(Cl)ccc3OC)n2)s1	–	?	?	?	–	–
COc1cc(OC)cc(C(=O)NCCCCc2ccccc2)c1	·	13µM	?	·	·	–
Cc1ccc(S(=O)(=O)N2CCCC2)cc1C(=O)Nc1ccc(-c2nc3ccccc3[nH]2)cc1	·	·	·	·	·	–
COc1ccc(NC(=O)CC2Nc3cc(C)c(C)cc3NC2=O)c([N+](=O)[O-])c1 (stereo not given)	–	5.8µM	?	–	–	–
CCOc1ccccc1C(=O)N1[C@@H]2CC[C@H]1CC(NC(=O)c1ccc(F)cc1)C2 (stereo not given in full)	·	·	·	·	·	–
Cc1ccc(NC(=O)CNC(c2ccccc2)c2ccccc2)c(F)c1	–	?	?	–	–	–
Cc1ccc([C@@H]2CC=C(C(=O)O)[C@H](c3ccc(Br)cc3)N2S(=O)(=O)c2ccc(C)cc2)cc1	·	?	–	–	·	?
CCN1CCOC(=O)C1CC(=O)Nc1cccc(OC)c1 (stereo not given)	·	20.6µM	5.17µM	·	·	–
O=C(CCC1CCCC1)NC1CCN(C(=O)N2CC3CC(C2)[C@H]2CCCC(=O)N2C3)CC1 (stereo not given in full)	·	·	·	·	·	–
Nc1cccc(OCCCc2ccccc2)c1	·	·	·	·	·	–
COc1ccccc1C(=O)NC[C@@H]1CC[C@H]2C[C@@H]1C2(C)C	·	·	·	·	·	–
CC1CCN(CC(=O)NCCC2=CCCCC2)CC1	·	·	·	·	·	–
CCOC(=O)N1CCN(C(=O)CSc2nc3c(cnn3-c3ccc(C)cc3)c(=O)[nH]2)CC1	–	?	?	?	–	–
CNc1ccc(C(=O)N2CCC(CCn3cccn3)CC2)cn1	·	·	·	·	·	–
CCCCCCSc1cccc(-c2nc3ccc(Cl)cn3c2NCCCC)c1	·	13µM	16.4µM	·	·	?
CCOc1cc(=O)n2c(c1C(=O)NCc1cc(OC)ccc1OC)CCCC2	·	·	·	·	·	–
CC(C)[C@H]1CN=C2N(C[C@H](C)NC(=O)CCC3CCCCC3)[C@H](Cc3ccc(O)cc3)CN21	–	6.5µM	6.5µM	–	–	?
O=C(Cn1ncc2c1-c1ccccc1OC2)N1CCN(c2ccccc2F)CC1	·	18µM	?	·	·	–
SMILES	RORgamma inh	TDP1 cell noCPT	DT40 TDP1 CPT	ELG1 repair inh	VP16 counter	ALOX12 inh
O=C(c1ccc(Br)cc1)c1cc([N+](=O)[O-])ccc1N1CCOCC1	–	1.5µM	0.82µM	?	–	–
CCN1C(=O)CC(N2CCN(c3ccc(C(=O)c4ccccc4)cc3)CC2)C1=O (stereo not given)	–	23µM	?	·	–	–
O=C(Nc1cnc2sccn2c1=O)c1ccccc1Cl	7.08µM	–	–	?	?	–
O=C(Cn1ccc2ccc(Cl)cc21)Nc1ccc2[nH]ccc2c1	·	·	·	·	·	–
COCCCNC(=S)Nc1ccc(C)cc1	?	–	–	–	–	–
CC(NC(=O)CCc1ncc(-c2ccccc2Cl)o1)c1ccc(S(N)(=O)=O)cc1 (stereo not given)	·	·	·	·	·	–
Cc1ccc(NC(=O)C2CCN(S(=O)(=O)c3ccc4c(c3)oc(=O)n4C)CC2)cc1	–	–	–	–	–	–
Cc1ccc(NC(=S)N2CCCN(Cc3ccc(F)cc3)C2)c(C)c1	12.6µM	20.6µM	?	–	?	?
COc1cc(OC)c(-c2nn3c(C4CCCCC4)nnc3s2)cc1OC	–	?	?	20.6µM	–	?
C/C(=N\NC(=O)c1ccccc1)c1ccc(C)c([N+](=O)[O-])c1	–	?	?	?	?	–
COc1ccc(S[C@@H](CCN2CC[C@H](C)CCC2=O)c2ccccc2)cc1	·	15µM	10µM	–	·	–
Cc1cc(Cl)ccc1NC(=S)NCc1ccccc1	3.98µM	?	?	–	–[0.365 µM]	?
COCCNC(=O)CSc1cc(C(=O)NC2CC2)c2ccccc2n1	·	·	·	·	·	–
COc1ccc(C(=O)C(=O)N2CCN(c3ccc(C)cc3)CC2)cc1OC	·	?	?	·	·	–
CN(C)c1nc(N)nc(CSc2ncc(Cl)cc2Cl)n1	12.6µM	–	–	–	–	–
CCN1C(=O)CCN(C(=O)Cc2cccc(OC)c2)CC12CCOCC2	·	·	·	·	·	–
CC(Oc1ccc(F)cc1)c1ccnc2nc(/N=C/N(C)C)nn12 (stereo not given)	–	–	–	–	–	–
O=C(Nc1nnc(-c2ccc3c(c2)OCCO3)o1)C1CCCCC1	–	?	–	?	?	–
Cc1nc(N)sc1-c1csc(Nc2ncccn2)n1	6.31µM	18.4µM	16.4µM	?	?	–
COc1ccc(C)cc1NC(=O)Cn1c(N(C)Cc2ccccc2)nc(C)cc1=O	·	·	·	·	·	–
c1ccc(-c2nc3ccccn3c2NC2CCCC2)nc1	–	16.4µM	?	–	–	–
CC(C(=O)Nc1ccc(O)cc1C(=O)O)N1C(=O)/C(=C\c2cccs2)SC1=S (stereo not given)	–	–	–	–	–	31.6µM
COc1ccc(NC(=O)CN2CCCCC2)c([N+](=O)[O-])c1	–	13µM	13µM	?	–	–
